Shown are actives, neighbours in structure and some others; about 21% of the full set was active somewhere.
Shiga inhibitor: inhibitors of Shiga toxin in Vero cells; AID 2315; 290,000 compounds, 9.2% hits; inhibition, % at 38.7 µM; Vero cells, Shiga toxin protein synthesis inhibition reporter; in the data active = inhibition mostly above about 28%, no sharp cut-off; inactive = mostly below about 43%
HCV inh: HCV inhibition | Huh7.5.1 HCVcc-Cre infection, luciferase reporter, 44 h | Potency, µM (doses to about 41.8 µM), hits mostly inhibitors | 340,000 compounds, 3.4% hits
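Cells (1,000/well) were plated 4 h before compound, then infected with HCVcc-Cre virus (~0.5 moi). After 44 h further culture, infection was read as luciferase luminescence following a 15 min substrate incubation at room temperature.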
Cycloheximide cs: counter-screen hit for Shiga toxin inhibitors, cycloheximide | cell reporter, cycloheximide protein synthesis inhibition counterscreen | 300,000 compounds, 12% hits | AID 2314 | max response, %; in the data active = max response mostly above about 13%, no sharp cut-off; inactive = mostly below about 14%; also: read at 38.3 µM for the half of the compounds with a filed dose
AMA1 RON2 block: disrupts binding of P. falciparum AMA1 to RON2 | AlphaScreen AMA1-biotinylated RON2 peptide binding | AID 720542 | 360,000 compounds, 0.2% hits | Potency, µM (titrated, usually from 58.2 µM), most hits filed as inhibitors; also: nearly all actives have a fitted effect of over 45% in size
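AMA1 (3D7) with his tag at 25 nM final met compounds first, then biotinylated RON2 peptide at 25 nM; detection used donor plus acceptor beads, 10 µg/mL apiece, read by AlphaScreen after 30 min at room temperature.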
Pf growth 96h: P. falciparum growth inhibition at 96 hour, primary screen for plastid delayed-death inhibitors. P. falciparum luciferase reporter growth, 96 h. 320,000 compounds, 6.9% hits. Potency, µM (doses to about 28.7 µM), most hits filed as inhibitors
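Plates of compound plus infected erythrocytes (2% hematocrit, 0.05% parasitemia final) incubate 96 hours, 37 C, 5% CO2. Detection reagent added; reduced luminescence from the parasites' luciferase reporter flags inhibition.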
Pf growth 48h: inhibits P. falciparum growth in the first generation, 48 h; P. falciparum luciferase growth in erythrocytes, 48 h; Potency, µM (titrated, usually from 28.7 µM), hits mostly inhibitors; 310,000 compounds, 5.9% hits; AID 504832
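Cell-based growth assay: transgenic P. falciparum expressing firefly luciferase, cultured in red cells within RPMI 1640 containing 0.5% w/v Albumax, 24 mM bicarbonate and gentamycin. A drop in luciferase activity indicates inhibition.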
Numbers stand for hits; – = inactive; ? = inconclusive; · = not tested or not shown; ! = a repeat was not active; [ ] = another dose, or the depositor's remark. Unless noted, calls follow the shape of the dose curve; as a rule, active = well fitted curve in the direction sought with a large enough effect; inconclusive = small, poorly fitted or top-dose-only effect, or another doubt; inactive = no such curve, though single readings can be large; an effect the other way counts as inactive or inconclusive.

SMILES	Shiga inhibitor	HCV inh	Cycloheximide cs	AMA1 RON2 block	Pf growth 96h	Pf growth 48h
COCc1cc(Sc2ccc(Cl)cc2)nc(C)n1	–	–	–	–	–	–
Cc1cc(NC(=O)Nc2cccc([N+](=O)[O-])c2)no1	–	–	–	–	–	–[5.75 µM]
CC(=O)N1CCN(c2ccc(NCc3ccc4c(c3)OCO4)cc2)CC1	–	–	–	–	–	–
CCOc1ccc(CCNC(=O)C2CC(=O)N(c3ccc4c(c3)OCCO4)C2)cc1OCC (centres undefined)	·	?	·	–	3.29µM	?
Cc1ccc(Cn2c(SCCN3CCCCC3)nc3c2c(=O)n(C)c(=O)n3C)cc1	–	13µM	–	–	?	–
Cc1ccc(Cn2cc(SCC(=O)Nc3nccs3)c3ccccc32)cc1	–	–	24	–	?	?
O=C(N/N=C/c1ccccc1Cl)c1[nH]c2ccc(Br)cc2c1-c1ccccc1	–	3.98µM	–	–	?	–
COc1ccc2c(c1)cc(C(=O)N[C@@H](CCSC)C(=O)N1CCC[C@H]1C(=O)O)n2C	–	–	–	–	–	–
CC(=O)Nc1ccccc1C(=O)C(=O)Nc1ccc(C)c(F)c1	102.8	–	58.8	–	?	–
CCn1c(-c2cc(-c3ccccc3OC)nc3ccccc23)n[nH]c1=S	–	?	–	–	3.29µM	2.62µM
CCOc1ccccc1OCC(=O)NNC(=O)Cn1cnc2c1c(=O)n(C)c(=O)n2C	–	–	–	–	–	–
NC(=O)c1ccc(F)cc1	–	–	–	–	–	–
Cc1nn(C)c(C)c1S(=O)(=O)N1CCCC(C(=O)N2CCN(c3ccc(Cl)cc3)CC2)C1 (centres undefined)	–	?	–	–	?	4.65µM
COc1cc(CNc2ncnc3c2ncn3[C@H]2CN(Cc3cccc4ccccc34)C[C@@H](CO)O2)cc(OC)c1OC	·	·	·	–	·	·
CC(C)Cc1ccc(-c2cc3nc(NCCc4ccc(S(N)(=O)=O)cc4)ccn3n2)cc1	·	·	·	–	·	·
Oc1ccc(Cl)cc1N=Cc1sc2ccccc2c1Cl	60.5	–	41.4	–	2.33µM	?
CCOc1ccc(S(=O)(=O)N2CCCC(C(=O)NCC3CCCO3)C2)cc1 (centres undefined)	–	–	–	–	–	?
COCCN(Cc1ccc(C)cc1)C(=O)[C@H]1O[C@@H](n2cnc3c(N)ncnc32)[C@H](O)[C@@H]1O	·	·	·	–	·	·
CN(CC(=O)Nc1ccc(Br)cc1)Cc1ccccc1	–	–	19	–	–	–
Cc1ccc(S(=O)(=O)N2[C@@H](c3cccc(Cl)c3)C(C(=O)O)=CC[C@H]2c2ccc3c(c2)OCO3)cc1	·	–	·	–	?	9.28µM
CC1CCc2c(sc(NC(=O)c3cccs3)c2C(=O)O)C1 (centres undefined)	80.9	?	47.3	–	–	–
COc1cc(OC)cc(-c2oc3cccnc3c2C#CCCO)c1	–	7.1µM	–	–	?	–
CCN(CC)S(=O)(=O)c1ccc(S(=O)(=O)N2CCC(C(=O)NC3CCN(Cc4ccccc4)CC3)CC2)cc1	–	–	–	–	?	–
Cc1ccc(CNC(=O)C2CCC(=O)N(Cc3ccccc3F)C2)s1 (centres undefined)	–	–	31	–	–	–
O=C(NC1CCCC1)C(c1cccnc1)N(CCc1ccccc1)C(=O)c1ccco1 (centres undefined)	–	–	–	–	–	5.22µM
SMILES	Shiga inhibitor	HCV inh	Cycloheximide cs	AMA1 RON2 block	Pf growth 96h	Pf growth 48h
Cc1nc(NC(=O)c2cccc(Cl)c2)sc1C(=O)N1CCCCC1	–	–	–	–	–	?
O=C(NCc1cccnc1)c1ccccc1-c1ccccc1	–	–	–	–	–	–
O=C(N/N=C/c1ccc2c(c1)OCO2)c1cc(-c2ccccc2Cl)nc2ccccc12	–	–	–	–	10.4µM	?
CC(NC(=O)c1ccc(C(C)(C)C)cc1)C(c1cccs1)N1CCOCC1 (centres undefined)	–	–	–	–	12µM	13µM
Cc1ccc2nc(NCc3ccco3)c(C=NCc3ccco3)c(=O)n2c1	–	–	11.8	–	–	–
OCC1CCCN(C(=S)Nc2ccc(Nc3ccccc3)cc2)C1 (centres undefined)	61.3	–	29.3	–	?	–
COC(=O)CCCn1cc(CN2CC(N3CCN(CCN(C)C)CC3)CS2(=O)=O)nn1 (centres undefined)	·	·	·	–	·	·
O=C(Nc1cnn(C23CC4CC(CC(C4)C2)C3)c1)c1cnn2c(C(F)(F)F)cc(-c3ccco3)nc12	–	11.2µM!	–	–	?	–
O=C(O)c1ccccc1NS(=O)(=O)c1ccc2c3c(cccc13)C(=O)N2	–	–	–	–	–	–
CN(Cc1nc2ccccc2c(=O)[nH]1)CC(O)COCc1ccco1 (centres undefined)	–	–	–	–	6.6µM	–
COc1ccc(OCCCC(=O)Nc2cccc(C(C)=O)c2)cc1	–	–	–	–	–	–
CC[C@]12c3[nH]c4cc(CCC(=O)N(C)C)ccc4c3CCN1C(=O)[C@@H](CC(=O)NCC13CC4CC(CC(C4)C1)C3)C[C@@H]2C(=O)N1CCN(C(=O)c2ccco2)CC1	·	–	·	–	·	·

Source: PubChem (National Center for Advancing Translational Sciences (NCATS))
